Assay results: PubChem BioAssay (NCATS)
Inconclusive results are not listed. Calls of active or inactive are those of the source. Calls follow the shape of the dose curve; as a rule, active = well fitted curve in the direction sought with a large enough effect; inconclusive = small, poorly fitted or top-dose-only effect, or another doubt; inactive = no such curve, though single readings can be large; an effect the other way counts as inactive or inconclusive.

Legend:
[1] = HEK-293 Cancer Cell Toxicity qHTS against the NCATS CANVASS Library (AID 1347355); settings: HEK-293 viability, CellTiter-Glo luminescence, 72 h; at 46.1 µM (top of the series); also: nearly all actives have a fitted effect of over 65% in size
In short: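 Cells were seeded at 1000 per well and allowed to settle 4 hours at 37 degrees C before pin transfer of compounds as an 11-point series. Viability was read by CellTiter-Glo luminescence after 72 hours' exposure.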

[2] = HPAF-II 24hr Apoptosis Induction qHTS against the NCATS CANVASS Library (AID 1347356)
In short: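 HPAF-II cells (500/well) in DMEM + 10% FBS were treated with an 11-point compound series for 24 hours at 37 degrees C. Caspase-3/7 activity was then read by Caspase-Glo DEVD luminescence after 15 min.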

[3] = HEK293 18hr Apoptosis Induction qHTS against the NCATS CANVASS Library (AID 1347357)
In short: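 HEK293 cells (500/well, DMEM + 10% FBS) treated with an 11-point series for 18 h at 37 degrees C. Caspase-3/7 activity read by Caspase-Glo luminescence after 15 min at room temperature.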

[4] = HPAF-II 12hr Apoptosis Induction qHTS against the NCATS CANVASS Library (AID 1347358)
In short: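 HPAF-II cells (500/well, DMEM + 10% FBS) were exposed to compounds for 12 hours at 37 degrees C. Caspase-3/7 activity was then read by Caspase-Glo 3/7 luminescence after 15 min at room temperature.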

[5] = HEK293 24hr Apoptosis Induction qHTS against the NCATS CANVASS Library (AID 1347359)
In short: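 HEK293 cells, 500 per well, exposed to an 11-point compound series for 24 hours at 37 degrees C. Caspase 3/7 activity read by Caspase-Glo luminescence (DEVD substrate) after 15 min at room temperature.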

[6] = HPAF-II 18hr Apoptosis Induction qHTS against the NCATS CANVASS Library (AID 1347360)
In short: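 HPAF-II cells at 500/well were exposed for 18 h at 37 C to an 11-point compound series. Caspase-3/7 activity was read by Caspase-Glo luminescence after 15 min at RT.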

[7] = HEK293 12hr Apoptosis Induction qHTS against the NCATS CANVASS Library (AID 1347361)
In short: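 HEK293 cells (500/well) were exposed to an 11-point qHTS concentration series for 12 hours at 37 degrees C. Caspase-3/7 activity was then read by DEVD-substrate luciferase luminescence after 15 min at room temperature.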

[8] = tested on: NAD(P)H diaphorase (Clostridium kluyveri); assay: Diaphorse counterscreen qHTS: Assay Interference Panel against the NCATS CANVASS Library (AID 1347362)
In short: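 Clostridium kluyveri diaphorase in PBS + 0.01% Tween-20 preincubated 15 min with compounds. Resazurin and NADH then added for 5 min at room temperature in the dark; resorufin fluorescence read (ex 525, em 598).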

[9] = target: Luciferin 4-monooxygenase (Photinus pyralis) (UniProt P08659); assay: Firefly luciferase counterscreen qHTS: Assay Interference Panel against the NCATS CANVASS Library (AID 1347363)
In short: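 Purified P. pyralis luciferase (0.04 ug/mL, 4x reagent) added to Tris-acetate buffer with 0.013 mM D-luciferin, 0.013 mM ATP and 13.3 mM Mg-acetate; compounds preincubated 15 min, then luminescence read after 5 min, RT.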

[10] = KB-8-5-11 Cancer Cell Toxicity qHTS against the NCATS CANVASS Library (AID 1347364); settings: KB-8-5-11 MDR cells viability, CellTiter-Glo, 72 h; at 46.1 µM (top of the series); also: nearly all actives have a fitted effect of over 75% in size
In short: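 KB-8-5-11 cells (500/well) in DMEM + 10% FBS were exposed to compounds in an 11-point qHTS series for 72 hr at 37C, 5% CO2. Viability was read by CellTiter-Glo luminescence.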

[11] = SDT Cancer Cell Toxicity qHTS against the NCATS CANVASS Library (AID 1347365); settings: SDT dog glioma viability, ATP luminescence, 72 h; at 46.1 µM (top of the series); also: nearly all actives have a fitted effect of over 60% in size
In short: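 SDT canine glioma cells (500 cells/well) were exposed to compounds in an 11-point series for 72 hr at 37C, 5% CO2; viability was read as ATP content by CellTiterGlo luminescence.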

[12] = KB-3-1 Cancer Cell Toxicity qHTS against the NCATS CANVASS Library (AID 1347366); also: nearly all actives have a fitted effect of over 75% in size
In short: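 KB-3-1 cells (500/well) in DMEM with 10% FBS were exposed to compounds for 72 h at 37C. Viability was read by CellTiter-Glo luminescence.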

[13] = qHTS for ATAD5 Agonist screened against the NCATS CANVASS Library (AID 1347367);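 also: luciferase reporter driven by ATAD5 which rises upon DNA damage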
In short: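 Luciferase reporter under ATAD5 control, stably integrated in HEK293T cells (2000/well). Compounds (11 points) incubated 16 h at 37C; viability read first by CellTiter-Fluor, then luminescence reporting ATAD5 activation. MMS positive control.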

[14] = G06 Cancer Cell Toxicity qHTS against the NCATS CANVASS Library (AID 1347368); settings: G06 dog glioma cells, viability ATP luminescence, 72 h; at 46.1 µM (top of the series); also: nearly all actives have a fitted effect of over 60% in size
In short: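 G06 dog glioma cells seeded at 500 cells/well were exposed to compounds (11-point qHTS series) for 72 hr at 37C, 5% CO2; viability read as ATP content by CellTiterGlo luminescence.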

[15] = MCF7 Cancer Cell Toxicity qHTS against the NCATS CANVASS Library (AID 1347369)
In short: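 MCF7 cells (500/well) were exposed 72 h at 37 °C to compounds in an 11-point series. Viability was read as ATP content by CellTiterGlo luminescence.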

[16] = qHTS for ATAD5 Antagonist screened against the NCATS CANVASS Library (AID 1347370);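 also: HEK293T cells carrying an ATAD5 luciferase reporter co-treated with 10 µM 5-fluorouridine; nearly all actives have a fitted effect of over 65% in size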
In short: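 HEK293T cells with a stably integrated ATAD5-controlled luciferase reporter were exposed to compounds (11-pt) alongside 10 uM 5-fluorouridine as ATAD5 stabilizer for 16hr at 37C. Viability was read by CellTiter-Fluor fluorescence, then ATAD5 by luminescence.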

[17] = J3T Cancer Cell Toxicity qHTS against the NCATS CANVASS Library (AID 1347371); settings: J3T dog glioma viability, ATP luminescence, 72 h; at 46.1 µM (top of the series)
In short: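 J3T dog glioma cells (500 cells/well) were exposed to compounds in an 11-point series for 72 hr at 37C, 5% CO2. Cytotoxicity was read as ATP content by CellTiterGlo luminescence.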

[18] = target: Nuclear receptor subfamily 1 group I member 3 (Homo sapiens) (UniProt Q14994); assay: qHTS for Constitutive Androstane Receptor (CAR) Antagonist screened against the NCATS CANVASS Library (AID 1347372);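 also: cells stimulated with 50 nM CITCO agonist so inhibition reflects antagonism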
In short: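 HepG2 cells stably carrying hCAR and CYP2B6-2.2kb luciferase reporter, 2500 cells/well, compound with 50 nM CITCO agonist for 24hr at 37C. ONE-Glo luminescence measured CAR activity; CellTiter-Fluor read viability.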

[19] = target: Nuclear receptor subfamily 1 group I member 3 (Homo sapiens) (UniProt Q14994); assay: qHTS for Constitutive Androstane Receptor (CAR) Agonist screened against the NCATS CANVASS Library (AID 1347373);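 also: every well also contained 1.5 µM PK11195 alongside the test compound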
In short: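 HepG2 cells stably expressing hCAR and a CYP2B6-2.2kb luciferase reporter were treated for 24hr at 37C with compounds (11-point qHTS) in the presence of 1.5uM PK11195. Reporter activation was read by ONE-Glo luminescence.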

[20] = qHTS for Hypoxia signaling pathway (HIF-1) antagonists against the NCATS CANVASS Library (AID 1347374);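 also: HRE-bla ME-180 cells stimulated with cobalt chloride to stabilize HIF-1alpha; nearly all actives have a fitted effect of over 60% in size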
In short: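 HRE-bla ME-180 cells (2,000/well, 0.5% dialyzed FBS) were pre-incubated 5 h, then given an 11-point compound series plus CoCl2 (60 uM solution as added) for 17 h at 37C. CCF4 β-lactamase read (ex 405, em 460/530 nm) after 2 h at RT.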

Measured: outcome

Sequence of Nuclear receptor subfamily 1 group I member 3 (Homo sapiens) (Q14994 whole entry, looked up): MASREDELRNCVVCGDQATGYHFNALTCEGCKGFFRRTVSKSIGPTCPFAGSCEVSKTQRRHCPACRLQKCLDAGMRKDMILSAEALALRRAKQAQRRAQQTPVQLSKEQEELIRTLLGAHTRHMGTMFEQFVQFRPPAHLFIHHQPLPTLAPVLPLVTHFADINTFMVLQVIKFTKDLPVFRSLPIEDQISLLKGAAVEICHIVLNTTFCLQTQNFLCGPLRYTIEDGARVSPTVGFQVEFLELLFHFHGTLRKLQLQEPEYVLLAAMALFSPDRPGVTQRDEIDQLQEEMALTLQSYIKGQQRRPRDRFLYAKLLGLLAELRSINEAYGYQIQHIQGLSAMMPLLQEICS
Sequence of Luciferin 4-monooxygenase (Photinus pyralis) (P08659 whole entry, looked up): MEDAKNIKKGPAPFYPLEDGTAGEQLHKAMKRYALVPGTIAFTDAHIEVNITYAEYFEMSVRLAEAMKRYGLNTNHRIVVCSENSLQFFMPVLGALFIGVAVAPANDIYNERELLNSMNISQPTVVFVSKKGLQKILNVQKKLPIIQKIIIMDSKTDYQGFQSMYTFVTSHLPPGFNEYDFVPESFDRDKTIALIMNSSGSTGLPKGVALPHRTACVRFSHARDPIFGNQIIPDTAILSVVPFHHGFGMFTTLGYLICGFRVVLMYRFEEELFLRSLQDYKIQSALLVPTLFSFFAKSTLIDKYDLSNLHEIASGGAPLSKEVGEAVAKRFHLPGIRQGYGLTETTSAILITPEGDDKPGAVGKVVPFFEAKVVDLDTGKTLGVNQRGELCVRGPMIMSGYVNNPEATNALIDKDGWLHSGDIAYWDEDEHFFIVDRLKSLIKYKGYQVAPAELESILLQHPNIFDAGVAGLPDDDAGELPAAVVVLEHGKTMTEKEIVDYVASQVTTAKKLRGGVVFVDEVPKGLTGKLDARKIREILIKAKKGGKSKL

NCC(O)c1ccc(O)cc1 (stereo not given)
inactive: [1] | [2] | [3] | [4] | [5] | [6] | [7] | [8] | [9] | [10] | [11] | [12] | [13] | [14] | [15] | [16] | [17] | [18] | [19] | [20]
